Screening data (PubChem BioAssay)
FUS suppressor: qHTS for Suppressors of FUS Proteinopathy: Primary screen using FUS-linked yeast assay; S. cerevisiae FUS-expressing, growth rescue, OD600, 24 h; 390,000 tested, 0.24% active; Potency, µM (highest dose often 76.6 µM), hits mostly activators;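 further: plate controls were DMSO vehicle for no effect and reference control for full effect; nearly all actives have a fitted effect of over 55% in size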
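Yeast FUS proteinopathy model; galactose-induced FUS (2%), starting OD 0.005. Cpds in dilution series, 24hr, 30C, 99% humidity. Abs 600 nm growth. Pos ctrl CP55940 (top 92uM final); neg ctrl DMSO.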
Abeta yeast res: qHTS for compounds that reverse cellular toxicity of Amyloid beta (A-beta) peptide in yeast: Primary Screen | yeast expressing A-beta42, growth rescue, OD600, 48 h; response scale: 0% DMSO, 100% iron-clioquinol control | Potency, µM (doses to about 46.1 µM), hits mostly activators | 410,000 tested, 0.063% active | AID 1347071, 2019; further: nearly all actives have a fitted effect of over 55% in size
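Growth rescue measured by 600 nm absorbance after 48 h yeast culture at 30 C with compound. Values normalized between DMSO and an equimolar ferric chloride plus clioquinol control.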
aSyn rescue: qHTS of alpha-syn Inhibitors | Yeast expressing alpha-synuclein, growth rescue, BacTiter-Glo, 24 h | Potency, µM (titrated, usually from 46.1 µM), for the others: at the highest dose growth rescue (activation), usual class: activators | 370,000 tested, 0.14% active; further: % of control where 0% means no effect; nearly all actives have a fitted effect of over 65% in size
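Readout is rescue of growth in alpha-synuclein-expressing yeast, so inhibitors of toxicity appear as activators. Growth after 24 hr at 30 deg C in galactose medium is quantified by luminescence.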
TDP43 rescue: qHTS of TDP-43 Inhibitors. TDP-43 expressing yeast growth rescue, BacTiter-Glo, 24 h. 410,000 tested, 1.8% active. Potency, µM (series often up to 46.1 µM), for inactives: at the highest dose growth rescue (activation), usual class: activators; further: % of control where 0% means no effect; nearly all actives have a fitted effect of over 50% in size
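Galactose-induced TDP-43 yeast, OD600=0.02, compound pinned; 24 hr, 30 deg C; BacTiter-Glo luminescence for growth. Inhibitors of TDP-43 toxicity read as activators.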
* = called active by the depositor; i = inactive; ? = inconclusive; . = no result given; ! = not active in a repeat; [ ] = dose if it differs, or a comment. Hits are enriched below; roughly 2.1% of the tested compounds scored in any of these assays. The call rests on the fitted dose curve; in most records, active means well fitted curve in the direction sought with a large enough effect; inconclusive means small, poorly fitted or top-dose-only effect, or another doubt; inactive means no such curve, though single readings can be large; an effect the other way counts as inactive or inconclusive. Potency means the concentration at half of the fitted maximal effect.

SMILES	FUS suppressor	Abeta yeast res	aSyn rescue	TDP43 rescue
COc1ccc(C(C)(O)c2nc(-c3ccc(OC)c(OC)c3)cs2)cc1 (configuration not stated)	i	i	22%	?
S=C1NC2(CCCCCC2)N=C1c1ccccc1	i	5µM*	7%	?
CCOc1ccc(NC(=O)CC2C(=O)N(c3ccc(OC)cc3)C(=O)N2C2CCCCC2)cc1 (configuration not stated)	40µM*	i	.	-12%
C#CCSc1nc(C)cc(C(=O)OCC)c1C#N	i	i	-5%	14µM*
CCOc1ccc(C(=O)NC(=S)N(Cc2ccccc2)Cc2ccccc2)cc1	i	i	-5%	-5%
COc1ccc(-c2ccc(C(=O)N3CCOCC3)c3occc23)c(C)c1	i	i	?	10µM*
Fc1ccc(Cn2nnnc2C(c2ccc(Cl)cc2)N2CCSCC2)cc1 (configuration not stated)	i	i	10%	35µM*
COc1ccccc1N1CCN(CCN(C(=O)C2CCCCC2)c2ccccn2)CC1	i	i	3%	15%
N#C/C(=C\c1ccccn1)c1nc2ccccc2s1	i	?	13%	18µM*
Cc1ccnc(NC(=O)CNC(=O)c2cccs2)c1	i	i	13%	-37%
CN(Cc1ccccc1)c1ccc(C(=O)O)cc1[N+](=O)[O-]	i	i	0%	16µM*
C=CCN1C(=O)/C(=C/c2ccc(OCC(=O)O)cc2)S/C1=N/c1nccs1	i	i	3%	22%
Cc1cccc(C)c1NC(=O)c1ccc2nc(CCc3ccccc3)oc2c1	i	i	.	13µM*
COc1ccc(Cn2c(=S)[nH]c3ccccc32)cc1	i	11µM*	-16%	16%
Cc1cc2ccccc2c[n+]1C	.	.	-3%	.
COC(=O)[C@]12C[C@H](CC(=O)NCC34CC5CC(CC(C5)C3)C4)C(=O)N(Cc3ccco3)C1=C[C@H](C(C)C)O[C@@H]2C1CC1	25µM*	.	.	.
CC(C)(C)c1cc(Cl)c(O)c(NC(=S)NC(=O)c2cccnc2)c1	i	?	11%	8.9µM*
CC(C)c1cc(C(C)C)c(S(=O)(=O)NCC(=O)N2CCN(c3ncccn3)CC2)c(C(C)C)c1	i	.	.	.
COc1cc(-c2cnc3c(NC=O)cc(-c4cccc(C(F)(F)F)c4)cn23)cc(OC)c1OC	?	i	11%	0%
CCOc1ccccc1NC(=O)Nc1ccc2nc(N3CCN(C)CC3)cc(C)c2c1	i	i	.	2%
CCCCCCCCCCCCCCCC[n+]1ccc(C(N)=O)cc1	32µM*	i	-73%	-36%
Fc1cccc(CSc2ccc3nnc(-c4cccnc4)n3n2)c1	i	?	9%	16µM*
Cc1ccccc1OCc1ccc(-c2nc(C#N)c(NCCCN(C)C)o2)o1	i	i	.	0%
CCOC(=O)C1CCN(C(=O)c2cc3ccc(OC)cc3[nH]2)CC1	i	i	-3%	26%
O=C(Nc1nc(-c2ccc(Cl)cc2)cs1)C1CCCO1 (configuration not stated)	i	i	2%	?
SMILES	FUS suppressor	Abeta yeast res	aSyn rescue	TDP43 rescue
COc1ccc(-n2c(SCC(=O)Nc3cc(C)c(NC(=O)c4ccccc4)cc3OC)nnc2-c2ccco2)cc1	11µM*	.	.	.
O=C(NNc1ccccc1F)c1ccccc1	i	i	8%	-17%[1.82 µM]
CC(NC(=S)NCc1ccc(F)cc1)C12CC3CC(CC(C3)C1)C2 (configuration not stated)	i	5.6µM*	3%	-6%
CCn1nc(C(=O)Nc2nc(-c3ccccn3)cs2)c2ccccc2c1=O	i	i	-16%	?
Cc1ccc(C)c(-c2ccc(=O)n(Cc3ccc(F)cc3Cl)n2)c1	?	i	?	22µM*!
COc1ccc(Cl)cc1NC(=O)CN(C)C(=O)CSc1ccc2c(c1)OCCO2	i	i	23%	20µM*
O=C(NC(=S)NNC(=O)[C@H]1C[C@@H]1c1ccccc1)c1ccc(F)cc1	i	?	3.5µM*	10µM*
CC(=O)Nc1cccc(-c2csc(Nc3ccc(C)cn3)n2)c1	i	i	1%	?
CCCN1C(=O)/C(=C/c2ccc(N3CCCC3)c(C)c2)NC1=S	i	i	-16%	3.2µM*
Oc1c(C(c2ccccc2)N2CCC3(CC2)OCCO3)sc2nc(-c3ccco3)nn12 (configuration not stated)	i	i	.	12%
O=C(CSc1c2c(nc3ccc(Cl)cc13)CCCC2)N1CCN(c2cccc(Cl)c2)CC1	?	i	.	16µM*
COc1ccc2c(c1)CC(C(=O)NCCN1CCN(c3cccc(C)c3C)CC1)CO2 (configuration not stated)	i	i	.	0%[9.22 µM]
Cn1nc(C(=O)N2CCN(c3cccc(Cl)c3)CC2)c2c1-c1ccccc1S(=O)(=O)C2	?	i	3%	22µM*
CCc1ccc(NC(=O)c2ccc(Cn3nc(N4CCN(c5ccccc5)CC4)ccc3=O)o2)cc1	?	i	.	27%
COc1ccc(Nc2nc(-c3cccc(OC)c3O)nc3ccccc23)cc1	?	i	3%	18µM*
O=C(Oc1ccc(/C=N/O)cc1)c1ccccc1	i	i	-4%	11µM*
CC(=O)N1CCCc2cc(S(=O)(=O)N3CCCC(C(=O)N4CCN(c5ccccc5)CC4)C3)ccc21 (configuration not stated)	i	i	0%	11%
Cc1cccc([C@@H]2[C@@H]3C(=O)N(Cc4ccccc4)C(=O)[C@@H]3[C@]3(Cc4ccccc4)C(=O)N(c4cccc(F)c4)C(=O)N23)c1	i	i	-2%	-8%
O=C(Nc1ccccc1N1CCOCC1)c1ccc2ccccc2n1	i	i	9%	13µM*
O=C(Nc1cccc(-c2csc(Nc3ccc(Cl)cc3)n2)c1)c1cccc(C(F)(F)F)c1	i	i	-22%	25µM*
COc1ccccc1CNS(=O)(=O)c1ccc(Br)s1	i	i	10%	13µM*
Cc1cc(N2CCN(C(=O)c3cccs3)CC2)c(F)cc1[N+](=O)[O-]	i	i	7%	13µM*
CCOc1ccccc1NC(=O)Cn1c(=O)oc2cc(S(=O)(=O)NCc3ccccc3)ccc21	?	i	.	11%
CCCCCCCCCCCCCCCC[n+]1cccc(C(=O)N(CC)CC)c1	28µM*!	i	-10%	-18%
O=C(Nc1ncccc1O)c1cccc(S(=O)(=O)N2CCCc3ccccc32)c1	i	i	-33%	21%
CC(=O)c1ccc(N2CCN(C(=O)/C=C/c3ccc4ccccc4n3)CC2)cc1	i	i	10µM*	?
